PubChem BioAssay (NCI)
This is part of a sample that, as a whole, favours compounds with a hit. Of some 83,000 tested, about 20% had one in any assay.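 Assay: single dose, 48 h. Readout: percent growth (0 = no net growth; negative = cell death). Active: <10.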 Unmarked numbers belong to inactive results. Calls of active or inactive are those of the source.

The compounds below were run on SF-268 CNS (assay: NCI-60 one-dose screen, 48 h (100 = growth as untreated, 0 = no growth, -100 = all killed)). Conditions: 10 µM unless noted.
`N#Cc1c(N)[nH]c(S)c1C#N` showed a growth of 108%.
`NC(=Nc1ccccc1)SCCCCSC(N)=Nc1ccccc1` showed a growth of 90%.
`CN(C)c1cccc2c(S(=O)(=O)N[C@H]3CC[C@H]4[C@@H]5CCc6cc(O)ccc6[C@H]5CC[C@]34C)cccc12` showed a growth of 40.6%.
`CCCCCCCCCCCCCCCCCc1nccn1CCO` showed a growth of 73.5%.
`COC(=O)CCC1=C(C)/C(=C/c2[nH]c(-c3ccc[nH]3)cc2OC)N=C1C` showed a growth of 21.9%.
For `NC(=O)N/N=C/c1ccc(Br)o1`, the growth was 99.6%.
In the case of `COc1ccc(OC)c2c1[nH]c(=O)c1c3ccccc3cn21`, the growth is reported as -64.9% (active).
`O=C1C(=O)c2ccc(Br)cc2-c2cc(Br)ccc21` was tested, and the growth was 22.4%.
`O=c1c(O)cccn1CCCNCCCN(CCCn1cccc(O)c1=O)CCCn1cccc(O)c1=O` was tested, and the growth was 94%.
Work on `CN(CCOc1ccc(CC2SC(=O)NC2=O)cc1)c1ccccn1` (centres undefined) yielded a growth of 105%.
In the case of `COc1cccc2c1C(=O)c1c(O)c3c(c(O)c1C2=O)C[C@@](O)(/C(C)=N/NC(=O)c1cccc([N+](=O)[O-])c1)C[C@@H]3OC1CC(N)C(O)C(C)O1` (some centres undefined), the growth is reported as -20% (active).
With `Cc1nnc(Nc2ccc(NC(=O)Nc3ccc(Cl)cc3)cc2)c2ccccc12` the growth was 48.7%.
`O=C(Nc1ccc(Cl)cc1)Nc1ccc(Nc2nncc3ccccc23)cc1` gave a growth of 42.4%.
With `OCc1nnn(-c2ccccc2)c1CO` the growth was 105%.
`COc1ccc2c(c1)C(=O)c1c-2c(=O)n(CCCCCCC(=O)NO)c2ccccc12` was tested, and the growth was 10.1%.
With `O=[N+]([O-])c1ccc(N/N=C\c2ccccc2[N+](=O)[O-])nc1` the growth was 107%.
With `CN1COc2ccc3ccccc3c2C1` the growth was 100%.
`O=C(Nc1cccc2ccccc12)c1cc2c(cc1Br)OCO2` gave a growth of 104%.
With `Cc1cc(NC(=O)Nc2cc(Cl)ccc2C)no1` the growth was 100%.
`O=C1C[C@@H]2/C(=C(O)\C=C\c3ccccc3)C(=O)C=C[C@@H]2O1` gave a growth of 11.6%.
`O=C1/C(=C/c2ccc([N+](=O)[O-])o2)Oc2ccc(Cl)cc21` was tested, and the growth was -52% (active).
`c1ccc(N2CCN(c3nncc4ccccc34)CC2)nc1` showed a growth of 103%.
With `O=C(Nc1ccc(Oc2ccc(NC(=O)Nc3ccc([N+](=O)[O-])cc3)cc2)cc1)Nc1ccc([N+](=O)[O-])cc1` the growth was 19.7%.
Compound `Cc1cc(C)n(C(=O)c2nn(-c3ccc(Cl)cc3)cc2O)n1` has a growth of 39.9%.
Compound `NC(=O)c1ncn([C@@H]2O[C@H](CO)[C@@H](O)[C@H]2O)n1` has a growth of 109%.
Compound `CCCCN(CCCC)CCCOC(=O)c1ccc(N)cc1` has a growth of 96.3%.
`COc1ccc2c(c1)C(=O)/C(=C/c1ccc([N+](=O)[O-])s1)O2` was tested, and the growth was -72.7% (active).
For `CCCCCCCCCCCCCCCCCC1=NC(C)(C)CN1CCO`, the growth was -67.1% (active).
`COc1cc([C@@H]2c3cc4c(cc3C(O[C@@H]3O[C@@H]5CO[C@@H](c6cccs6)OC5[C@H](O)[C@H]3O)C3COC(=O)[C@@H]32)OCO4)cc(OC)c1O` (some centres undefined) was tested, and the growth was -17.1% (active).
In the case of `CC12CCC3C(CCC4CC(=O)/C(=C\O)CC43C)C1CCC(=O)O2` (centres undefined), the growth is reported as 108%.
In the case of `O=C(Nc1ccc(Cl)cc1Cl)Nc1ccc(-c2cccnc2)cc1N1CCC(CO)CC1`, the growth is reported as 48.4%.
With `CCN(CC)CCCCNc1c2ccccc2[n+](C)c2c1[nH]c1ccccc12` the growth was -16.2% (active).
In the case of `Cc1ccc(NC(=O)Nc2ccc(-c3cccnc3)cc2N2CCC(CO)CC2)cc1`, the growth is reported as 36.5%.
With `COc1cc(C2CC(c3ccc(C)cc3)=NN2C(C)=O)ccc1Oc1ccnc2cc(Cl)ccc12` (centres undefined) the growth was 41.9%.
In the case of `C[n+]1c2ccccc2c(NC2CCNCC2)c2[nH]c3ccccc3c21`, the growth is reported as -31% (active).
In the case of `Clc1ccc([C@@H]2C[C@@H]3Cc4cc(Br)c5ccccc5c4N2O3)c(Cl)c1`, the growth is reported as 85.8%.
With `C=C(C)[C@@H]1C[C@H](O)Cc2cc(Cl)cc(Cl)c2N1` the growth was 102%.

The compounds below were run on SF-295 CNS in the same assay as above. Conditions: 10 µM unless noted.
In the case of `N#Cc1c(N)[nH]c(S)c1C#N`, the growth is reported as 87.7%.
Compound `NC(=Nc1ccccc1)SCCCCSC(N)=Nc1ccccc1` has a growth of 77.5%.
`CN(C)c1cccc2c(S(=O)(=O)N[C@H]3CC[C@H]4[C@@H]5CCc6cc(O)ccc6[C@H]5CC[C@]34C)cccc12` showed a growth of 44.9%.
In the case of `CCCCCCCCCCCCCCCCCc1nccn1CCO`, the growth is reported as 144%.
`COC(=O)CCC1=C(C)/C(=C/c2[nH]c(-c3ccc[nH]3)cc2OC)N=C1C` was tested, and the growth was -30% (active).
In the case of `NC(=O)N/N=C/c1ccc(Br)o1`, the growth is reported as 103%.
For `COc1ccc(OC)c2c1[nH]c(=O)c1c3ccccc3cn21`, the growth was -76.7% (active).
For `O=C1C(=O)c2ccc(Br)cc2-c2cc(Br)ccc21`, the growth was 78.1%.
`O=c1c(O)cccn1CCCNCCCN(CCCn1cccc(O)c1=O)CCCn1cccc(O)c1=O` was tested, and the growth was 102%.
Work on `CN(CCOc1ccc(CC2SC(=O)NC2=O)cc1)c1ccccn1` (centres undefined) yielded a growth of 98.9%.
For `COc1cccc2c1C(=O)c1c(O)c3c(c(O)c1C2=O)C[C@@](O)(/C(C)=N/NC(=O)c1cccc([N+](=O)[O-])c1)C[C@@H]3OC1CC(N)C(O)C(C)O1` (some centres undefined), the growth was -38.5% (active).
In the case of `Cc1nnc(Nc2ccc(NC(=O)Nc3ccc(Cl)cc3)cc2)c2ccccc12`, the growth is reported as 4.8% (active).
`O=C(Nc1ccc(Cl)cc1)Nc1ccc(Nc2nncc3ccccc23)cc1` was tested, and the growth was 17.8%.
For `OCc1nnn(-c2ccccc2)c1CO`, the growth was 115%.
With `COc1ccc2c(c1)C(=O)c1c-2c(=O)n(CCCCCCC(=O)NO)c2ccccc12` the growth was -33.7% (active).
`O=[N+]([O-])c1ccc(N/N=C\c2ccccc2[N+](=O)[O-])nc1` was tested, and the growth was 103%.
`CN1COc2ccc3ccccc3c2C1` showed a growth of 96.1%.
With `O=C(Nc1cccc2ccccc12)c1cc2c(cc1Br)OCO2` the growth was 107%.
In the case of `Cc1cc(NC(=O)Nc2cc(Cl)ccc2C)no1`, the growth is reported as 112%.
Work on `O=C1C[C@@H]2/C(=C(O)\C=C\c3ccccc3)C(=O)C=C[C@@H]2O1` yielded a growth of 71.2%.
In the case of `O=C1/C(=C/c2ccc([N+](=O)[O-])o2)Oc2ccc(Cl)cc21`, the growth is reported as 103%.
Compound `c1ccc(N2CCN(c3nncc4ccccc34)CC2)nc1` has a growth of 107%.
Work on `O=C(Nc1ccc(Oc2ccc(NC(=O)Nc3ccc([N+](=O)[O-])cc3)cc2)cc1)Nc1ccc([N+](=O)[O-])cc1` yielded a growth of 22%.
With `Cc1cc(C)n(C(=O)c2nn(-c3ccc(Cl)cc3)cc2O)n1` the growth was -4.15% (active).
Work on `NC(=O)c1ncn([C@@H]2O[C@H](CO)[C@@H](O)[C@H]2O)n1` yielded a growth of 95.5%.
Compound `CCCCN(CCCC)CCCOC(=O)c1ccc(N)cc1` has a growth of 84.5%.
`COc1ccc2c(c1)C(=O)/C(=C/c1ccc([N+](=O)[O-])s1)O2` was tested, and the growth was 5.53% (active).
With `CCCCCCCCCCCCCCCCCC1=NC(C)(C)CN1CCO` the growth was -2.44% (active).
For `COc1cc([C@@H]2c3cc4c(cc3C(O[C@@H]3O[C@@H]5CO[C@@H](c6cccs6)OC5[C@H](O)[C@H]3O)C3COC(=O)[C@@H]32)OCO4)cc(OC)c1O` (some centres undefined), the growth was -19.9% (active).
`CC12CCC3C(CCC4CC(=O)/C(=C\O)CC43C)C1CCC(=O)O2` (centres undefined) showed a growth of 109%.
For `O=C(Nc1ccc(Cl)cc1Cl)Nc1ccc(-c2cccnc2)cc1N1CCC(CO)CC1`, the growth was 81.6%.
`CCN(CC)CCCCNc1c2ccccc2[n+](C)c2c1[nH]c1ccccc12` was tested, and the growth was -47.1% (active).
For `Cc1ccc(NC(=O)Nc2ccc(-c3cccnc3)cc2N2CCC(CO)CC2)cc1`, the growth was 40.1%.
`COc1cc(C2CC(c3ccc(C)cc3)=NN2C(C)=O)ccc1Oc1ccnc2cc(Cl)ccc12` (centres undefined) gave a growth of 14.9%.
With `C[n+]1c2ccccc2c(NC2CCNCC2)c2[nH]c3ccccc3c21` the growth was 13.6%.
Work on `Clc1ccc([C@@H]2C[C@@H]3Cc4cc(Br)c5ccccc5c4N2O3)c(Cl)c1` yielded a growth of 65.5%.
Work on `C=C(C)[C@@H]1C[C@H](O)Cc2cc(Cl)cc(Cl)c2N1` yielded a growth of 104%.
